Measured values reported in PubChem BioAssay AID1159580 (chemical genetic matrix, 2015).
Screen size: about 5,500 compounds; about 2,000 (36%) were called active. About 18% were inconclusive and are not listed. Cut-off read from the data, not from the text of the source: active = normalized growth mostly below about 0.91 (no sharp cut-off); inconclusive = no clear call, values can overlap the other calls; inactive = mostly above about 0.92. Some of the results follow.

Assay: chemical genetic growth profiling, strain panel (AID 1159580);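 note: tested at 20 µM; growth read once vehicle control cultures reached saturation at 30 °C; 1 = growth at the plate median or of vehicle wells; lower values mean less growth of the strain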
Details: growth OD

Measured: normalized growth

CC(=O)[C@H]1CCC2C3C[C@H](C)C4=CC(=O)CC[C@]4(C)C3[C@@H](O)C[C@@]21C (some centres undefined)
inactive: S. cerevisiae deletion strains, locus YJR075W, strain HOC1, hits give low values 0.993 | S. cerevisiae deletion strains, locus YKL009W, strain mrt4, hits give low values 0.991 | S. cerevisiae deletion strains, locus YKL068W, hits give low values 0.977 | S. cerevisiae deletion strains, locus YKL085W, strain MDH1 (second series), hits give low values 0.96 | S. cerevisiae deletion strains, locus YKL085W, strain MDH1, hits give low values 0.96 | S. cerevisiae deletion strains, locus YKL160W, strain elf1, hits give low values 0.956 | S. cerevisiae deletion strains, locus YKL190W, strain CNB1, hits give low values 0.989 | S. cerevisiae deletion strains, locus YKR001C, strain vps1, hits give low values 0.998 | S. cerevisiae deletion strains, locus YKR026C, strain gcn3, hits give low values 0.986 | S. cerevisiae deletion strains, locus YKR091W, strain srl3, hits give low values 0.977 | S. cerevisiae deletion strains, locus YLL001W, strain dnm1, hits give low values 0.947 | S. cerevisiae deletion strains, locus YLL026W, hits give low values 0.99 | S. cerevisiae deletion strains, locus YLL041C, strain sdh2, hits give low values 0.983 | S. cerevisiae deletion strains, locus YLR027C, strain aat2, hits give low values 0.996 | S. cerevisiae deletion strains, locus YLR039C, strain RIC1, hits give low values 0.785 | S. cerevisiae deletion strains, locus YLR058C, strain SHM2, hits give low values 0.98 | S. cerevisiae deletion strains, locus YLR102C, strain apc9, hits give low values 0.975 | S. cerevisiae deletion strains, locus YLR113W, strain HOG1, hits give low values 0.993 | S. cerevisiae deletion strains, locus YLR221C, strain rsa3, hits give low values 0.945 | S. cerevisiae deletion strains, locus YLR258W, strain gsy2, hits give low values 0.986 | S. cerevisiae deletion strains, locus YLR262C, strain YPT6 (second series), hits give low values 0.95 | S. cerevisiae deletion strains, locus YLR262C, strain YPT6, hits give low values 0.901 | S. cerevisiae deletion strains, locus YLR268W, strain sec22, hits give low values 0.995 | S. cerevisiae deletion strains, locus YLR320W, strain mms22, hits give low values 0.961 | S. cerevisiae deletion strains, locus YLR330W, strain CHS5, hits give low values 0.988 | S. cerevisiae deletion strains, locus YLR342W, strain FKS1 (second series), hits give low values 0.99 | S. cerevisiae deletion strains, locus YLR342W, strain FKS1, hits give low values 0.972 | S. cerevisiae deletion strains, locus YLR357W, strain rsc2, hits give low values 0.948 | S. cerevisiae deletion strains, locus YLR370C, strain arc18, hits give low values 0.959 | S. cerevisiae deletion strains, locus YLR371W, strain rom2, hits give low values 0.978 | S. cerevisiae deletion strains, locus YLR384C, strain iki3, hits give low values 0.987 | S. cerevisiae deletion strains, locus YLR418C, strain cdc73, hits give low values 0.97 | S. cerevisiae deletion strains, locus YML016C, strain PPZ1, hits give low values 0.994 | S. cerevisiae deletion strains, locus YML032C, strain rad52, hits give low values 1.01 | S. cerevisiae deletion strains, locus YML120C, strain ndi1, hits give low values 0.95 | S. cerevisiae deletion strains, locus YML124C, strain tub3, hits give low values 0.98 | S. cerevisiae deletion strains, locus YMR058W, strain fet3, hits give low values 0.989 | S. cerevisiae deletion strains, locus YMR078C, strain ctf18, hits give low values 0.96 | S. cerevisiae deletion strains, locus YMR125W, strain sto1, hits give low values 0.954 | S. cerevisiae deletion strains, locus YMR129W, hits give low values 0.983 | S. cerevisiae deletion strains, locus YMR205C, strain PFK2, hits give low values 0.938 | S. cerevisiae deletion strains, locus YMR223W, strain ubp8, hits give low values 0.953 | S. cerevisiae deletion strains, locus YMR231W, strain pep5, hits give low values 0.989 | S. cerevisiae deletion strains, locus YMR307W, strain GAS1, hits give low values 1.04 | S. cerevisiae deletion strains, locus YNL067W, strain RPL9B, hits give low values 0.99 | S. cerevisiae deletion strains, locus YNL071W, strain lat1, hits give low values 0.973 | S. cerevisiae deletion strains, locus YNL153C, strain GIM3, hits give low values 0.997 | S. cerevisiae deletion strains, locus YNL183C, strain NPR1, hits give low values 0.931 | S. cerevisiae deletion strains, locus YNL209W, strain ssb2, hits give low values 0.994 | S. cerevisiae deletion strains, locus YNL233W, strain BNI4, hits give low values 1 | S. cerevisiae deletion strains, locus YNL248C, strain rpa49, hits give low values 0.985 | S. cerevisiae deletion strains, locus YNL250W, strain rad50, hits give low values 0.961 | S. cerevisiae deletion strains, locus YNL271C, strain bni1, hits give low values 0.972 | S. cerevisiae deletion strains, locus YNL298W, strain CLA4, hits give low values 0.986 | S. cerevisiae deletion strains, locus YNL307C, strain MCK1, hits give low values 0.976 | S. cerevisiae deletion strains, locus YNL322C, strain KRE1 (second series), hits give low values 0.982 | S. cerevisiae deletion strains, locus YNR049C, strain mso1, hits give low values 0.985 | S. cerevisiae deletion strains, locus YNR052C, strain pop2, hits give low values 0.986 | S. cerevisiae deletion strains, locus YOL006C, strain TOP1, hits give low values 0.931 | S. cerevisiae deletion strains, locus YOL012C, strain htz1 1.85 | S. cerevisiae deletion strains, locus YOL147C, strain pex11, hits give low values 0.986 | S. cerevisiae deletion strains, locus YOR001W, strain rrp6, hits give low values 1.03 | S. cerevisiae deletion strains, locus YOR061W, strain CKA2, hits give low values 0.982 | S. cerevisiae deletion strains, locus YOR069W, strain VPS5, hits give low values 0.991 | S. cerevisiae deletion strains, locus YOR070C, strain gyp1, hits give low values 0.986 | S. cerevisiae deletion strains, locus YOR080W, strain dia2, hits give low values 0.984 | S. cerevisiae deletion strains, locus YOR083W, strain WHI5, hits give low values 0.972 | S. cerevisiae deletion strains, locus YOR106W, strain vam3, hits give low values 0.955 | S. cerevisiae deletion strains, locus YOR136W, strain idh2, hits give low values 1 | S. cerevisiae deletion strains, locus YOR144C, strain elg1, hits give low values 0.992 | S. cerevisiae deletion strains, locus YOR184W, strain ser1, hits give low values 0.962 | S. cerevisiae deletion strains, locus YOR231W, strain MKK1, hits give low values 0.977 | S. cerevisiae deletion strains, locus YOR265W, strain rbl2, hits give low values 0.988 | S. cerevisiae deletion strains, locus YOR270C, strain vph1, hits give low values 0.933 | S. cerevisiae deletion strains, locus YOR290C, strain snf2, hits give low values 0.895 | S. cerevisiae deletion strains, locus YOR316C, strain cot1, hits give low values 0.979 | S. cerevisiae deletion strains, locus YPL051W, strain arl3, hits give low values 0.983 | S. cerevisiae deletion strains, locus YPL055C, strain LGE1, hits give low values 0.991 | S. cerevisiae deletion strains, locus YPL078C, strain atp4, hits give low values 0.96 | S. cerevisiae deletion strains, locus YPL106C, strain sse1, hits give low values 0.968 | S. cerevisiae deletion strains, locus YPL240C, strain hsp82, hits give low values 0.989 | S. cerevisiae deletion strains, locus YPL241C, strain CIN2, hits give low values 0.995 | S. cerevisiae deletion strains, locus YPL256C, strain CLN2, hits give low values 0.983 | S. cerevisiae deletion strains, locus YPR119W, strain clb2, hits give low values 0.978 | S. cerevisiae deletion strains, locus YPR141C, strain kar3, hits give low values 0.961 | S. cerevisiae deletion strains, locus YPR163C, strain tif3, hits give low values 0.987 | S. cerevisiae deletion strains, locus YPR167C, strain met16, hits give low values 0.984 | S. cerevisiae deletion strains, strain wtn01, hits give low values 0.983 | S. cerevisiae strains, strain wild type, hits give low values 0.994
